# Tests used:
# Assay in all cases: yeast three-hybrid, YBZ-1, SC-Leu-His + 0.5 mM 3-AT, 4 days
# Settings in all cases: tags: N-Gal4 AD-HA kept; label: inside an RPR1-promoter hybrid RNA with tandem MS2 sites; ssRNA
# PUM1 PUF domain R2-QWR = PUM1 PUF domain R2-QWR (Homo sapiens, UniProt Q14671 828-1176, N899Q;Y900W;Q903R)
# Outline: (§1)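 Pumilio-1 PUF domain libraries, randomized at the three base-contacting residues of each repeat, were co-expressed with matching RNA elements from a centromeric plasmid in strain YBZ-1, which carries a LexA–MS2 coat fusion and a HIS3 reporter. Transformants grew for four days on SC-Leu (input) or on SC-Leu-His + 0.5 mM 3-AT (selection), and the repeat regions were PCR-amplified and Illumina-sequenced. The interaction score is the log change in variant frequency from input to selection. That logarithm is base 2, with a pseudocount of 1 where a variant was absent.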
# PUM1 PUF domain R3-RCG = PUM1 PUF domain R3-RCG (Homo sapiens, UniProt Q14671 828-1176, C935R;R936C;Q939G)
# Sequence of PUM1 PUF domain R3-RCG (Q14671 828-1176 C935R/R936C/Q939G): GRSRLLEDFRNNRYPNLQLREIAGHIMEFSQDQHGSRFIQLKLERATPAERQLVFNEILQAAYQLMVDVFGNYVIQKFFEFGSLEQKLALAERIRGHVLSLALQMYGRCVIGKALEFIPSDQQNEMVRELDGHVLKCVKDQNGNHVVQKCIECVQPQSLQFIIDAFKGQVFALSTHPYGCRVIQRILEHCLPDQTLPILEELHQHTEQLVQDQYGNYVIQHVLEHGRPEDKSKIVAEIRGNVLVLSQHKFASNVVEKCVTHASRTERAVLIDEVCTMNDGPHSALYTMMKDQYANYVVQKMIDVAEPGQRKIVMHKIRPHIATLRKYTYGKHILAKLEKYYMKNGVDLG
# Outline: as §1
# PUM1 PUF domain R3-LSA = PUM1 PUF domain R3-LSA (Homo sapiens, UniProt Q14671 828-1176, C935L;R936S;Q939A)
# Sequence of PUM1 PUF domain R3-LSA (Q14671 828-1176 C935L/R936S/Q939A): as the sequence (Q14671 828-1176 C935R/R936C/Q939G) above, with R108L, C109S, G112A counted along it
# Outline: as §1
# PUM1 PUF domain R8-KKK = PUM1 PUF domain R8-KKK (Homo sapiens, UniProt Q14671 828-1176, N1122K;Y1123K;Q1126K)
# Sequence of PUM1 PUF domain R8-KKK (Q14671 828-1176 N1122K/Y1123K/Q1126K): as the sequence (Q14671 828-1176 C935R/R936C/Q939G) above, with R108C, C109R, G112Q, N295K, Y296K, Q299K counted along it
# Outline: as §1
# PUM1 PUF domain R2-RTQ = PUM1 PUF domain R2-RTQ (Homo sapiens, UniProt Q14671 828-1176, N899R;Y900T)
# Sequence of PUM1 PUF domain R2-RTQ (Q14671 828-1176 N899R/Y900T): as the sequence (Q14671 828-1176 C935R/R936C/Q939G) above, with N72R, Y73T, R108C, C109R, G112Q counted along it
# Outline: as §1
# PUM1 PUF domain R5-ERV = PUM1 PUF domain R5-ERV (Homo sapiens, UniProt Q14671 828-1176, C1007E;Q1011V)
# Sequence of PUM1 PUF domain R5-ERV (Q14671 828-1176 C1007E/Q1011V): as the sequence (Q14671 828-1176 C935R/R936C/Q939G) above, with R108C, C109R, G112Q, C180E, Q184V counted along it
# Outline: as §1
# PUM1 PUF domain R4-SYP = PUM1 PUF domain R4-SYP (Homo sapiens, UniProt Q14671 828-1176, N971S;H972Y;Q975P)
# Sequence of PUM1 PUF domain R4-SYP (Q14671 828-1176 N971S/H972Y/Q975P): as the sequence (Q14671 828-1176 C935R/R936C/Q939G) above, with R108C, C109R, G112Q, N144S, H145Y, Q148P counted along it
# Outline: as §1
# PUM1 PUF domain R4-MRG = PUM1 PUF domain R4-MRG (Homo sapiens, UniProt Q14671 828-1176, N971M;H972R;Q975G)
# Sequence of PUM1 PUF domain R4-MRG (Q14671 828-1176 N971M/H972R/Q975G): as the sequence (Q14671 828-1176 C935R/R936C/Q939G) above, with R108C, C109R, G112Q, N144M, H145R, Q148G counted along it
# Outline: as §1
# PUM1 PUF domain R4-RYP = PUM1 PUF domain R4-RYP (Homo sapiens, UniProt Q14671 828-1176, N971R;H972Y;Q975P)
# Sequence of PUM1 PUF domain R4-RYP (Q14671 828-1176 N971R/H972Y/Q975P): as the sequence (Q14671 828-1176 C935R/R936C/Q939G) above, with R108C, C109R, G112Q, N144R, H145Y, Q148P counted along it
# Outline: as §1
# PUM1 PUF domain R4-SNQ = PUM1 PUF domain R4-SNQ (Homo sapiens, UniProt Q14671 828-1176, N971S;H972N)
# Sequence of PUM1 PUF domain R4-SNQ (Q14671 828-1176 N971S/H972N): as the sequence (Q14671 828-1176 C935R/R936C/Q939G) above, with R108C, C109R, G112Q, N144S, H145N counted along it
# Outline: as §1
# PUM1 PUF domain R5-FHI = PUM1 PUF domain R5-FHI (Homo sapiens, UniProt Q14671 828-1176, C1007F;R1008H;Q1011I)
# Sequence of PUM1 PUF domain R5-FHI (Q14671 828-1176 C1007F/R1008H/Q1011I): as the sequence (Q14671 828-1176 C935R/R936C/Q939G) above, with R108C, C109R, G112Q, C180F, R181H, Q184I counted along it
# Outline: as §1
# PUM1 PUF domain R5-LQR = PUM1 PUF domain R5-LQR (Homo sapiens, UniProt Q14671 828-1176, C1007L;R1008Q;Q1011R)
# Sequence of PUM1 PUF domain R5-LQR (Q14671 828-1176 C1007L/R1008Q/Q1011R): as the sequence (Q14671 828-1176 C935R/R936C/Q939G) above, with R108C, C109R, G112Q, C180L, R181Q, Q184R counted along it
# Outline: as §1
# PUM1 PUF domain R5-QKV = PUM1 PUF domain R5-QKV (Homo sapiens, UniProt Q14671 828-1176, C1007Q;R1008K;Q1011V)
# Sequence of PUM1 PUF domain R5-QKV (Q14671 828-1176 C1007Q/R1008K/Q1011V): as the sequence (Q14671 828-1176 C935R/R936C/Q939G) above, with R108C, C109R, G112Q, C180Q, R181K, Q184V counted along it
# Outline: as §1
# PUM1 PUF domain R4-ARR = PUM1 PUF domain R4-ARR (Homo sapiens, UniProt Q14671 828-1176, N971A;H972R;Q975R)
# Sequence of PUM1 PUF domain R4-ARR (Q14671 828-1176 N971A/H972R/Q975R): as the sequence (Q14671 828-1176 C935R/R936C/Q939G) above, with R108C, C109R, G112Q, N144A, H145R, Q148R counted along it
# Outline: as §1
# PUM1 PUF domain R4-DFC = PUM1 PUF domain R4-DFC (Homo sapiens, UniProt Q14671 828-1176, N971D;H972F;Q975C)
# Sequence of PUM1 PUF domain R4-DFC (Q14671 828-1176 N971D/H972F/Q975C): as the sequence (Q14671 828-1176 C935R/R936C/Q939G) above, with R108C, C109R, G112Q, N144D, H145F, Q148C counted along it
# Outline: as §1
# PUM1 PUF domain R4-PRC = PUM1 PUF domain R4-PRC (Homo sapiens, UniProt Q14671 828-1176, N971P;H972R;Q975C)
# Sequence of PUM1 PUF domain R4-PRC (Q14671 828-1176 N971P/H972R/Q975C): as the sequence (Q14671 828-1176 C935R/R936C/Q939G) above, with R108C, C109R, G112Q, N144P, H145R, Q148C counted along it
# Outline: as §1
# PUM1 PUF domain R3-NAL = PUM1 PUF domain R3-NAL (Homo sapiens, UniProt Q14671 828-1176, C935N;R936A;Q939L)
# Sequence of PUM1 PUF domain R3-NAL (Q14671 828-1176 C935N/R936A/Q939L): as the sequence (Q14671 828-1176 C935R/R936C/Q939G) above, with R108N, C109A, G112L counted along it
# Outline: as §1
# PUM1 PUF domain R3-VRY = PUM1 PUF domain R3-VRY (Homo sapiens, UniProt Q14671 828-1176, C935V;Q939Y)
# Sequence of PUM1 PUF domain R3-VRY (Q14671 828-1176 C935V/Q939Y): as the sequence (Q14671 828-1176 C935R/R936C/Q939G) above, with R108V, C109R, G112Y counted along it
# Outline: as §1
# PUM1 PUF domain R8-KWS = PUM1 PUF domain R8-KWS (Homo sapiens, UniProt Q14671 828-1176, N1122K;Y1123W;Q1126S)
# Sequence of PUM1 PUF domain R8-KWS (Q14671 828-1176 N1122K/Y1123W/Q1126S): as the sequence (Q14671 828-1176 C935R/R936C/Q939G) above, with R108C, C109R, G112Q, N295K, Y296W, Q299S counted along it
# Outline: as §1
# PUM1 PUF domain R5-THL = PUM1 PUF domain R5-THL (Homo sapiens, UniProt Q14671 828-1176, C1007T;R1008H;Q1011L)
# Sequence of PUM1 PUF domain R5-THL (Q14671 828-1176 C1007T/R1008H/Q1011L): as the sequence (Q14671 828-1176 C935R/R936C/Q939G) above, with R108C, C109R, G112Q, C180T, R181H, Q184L counted along it
# Outline: as §1
# Sequence of PUM1 PUF domain R2-QWR (Q14671 828-1176 N899Q/Y900W/Q903R): as the sequence (Q14671 828-1176 C935R/R936C/Q939G) above, with N72Q, Y73W, Q76R, R108C, C109R, G112Q counted along it
sequence,measurement,setting,value
GGCUAGAACUAGUGGAUCCCCCGGCGCCCGGCGGCUCGAGCCCGGGUAAGUGUAAACAGUCUGCAUGCCGCCGGGCGCCAUGCCUGCAGGUCGACUCUAGAAAACAUG,binding signal,PUM1 PUF domain R2-QWR,4.86 log2 enrichment (interaction score)
GGCUAGAACUAGUGGAUCCCCCGGCGCCCGGCGGCUCGAGCCCGGGUAAGUGUAAGUAGUCUGCAUGCCGCCGGGCGCCAUGCCUGCAGGUCGACUCUAGAAAACAUG,binding signal,PUM1 PUF domain R3-RCG,2.96 log2 enrichment (interaction score)
same,binding signal,PUM1 PUF domain R3-LSA,4.84 log2 enrichment (interaction score)
GGCUAGAACUAGUGGAUCCCCCGGCGCCCGGCGGCUCGAGCCCGGGUAAGCGUAAAUAGUCUGCAUGCCGCCGGGCGCCAUGCCUGCAGGUCGACUCUAGAAAACAUG,binding signal,PUM1 PUF domain R8-KKK,3.81 log2 enrichment (interaction score)
GGCUAGAACUAGUGGAUCCCCCGGCGCCCGGCGGCUCGAGCCCGGGUAAGUGUAAUUAGUCUGCAUGCCGCCGGGCGCCAUGCCUGCAGGUCGACUCUAGAAAACAUG,binding signal,PUM1 PUF domain R3-RCG,3.58 log2 enrichment (interaction score)
same,binding signal,PUM1 PUF domain R3-LSA,2.8 log2 enrichment (interaction score)
GGCUAGAACUAGUGGAUCCCCCGGCGCCCGGCGGCUCGAGCCCGGGUAAGUGUAAAAAGUCUGCAUGCCGCCGGGCGCCAUGCCUGCAGGUCGACUCUAGAAAACAUG,binding signal,PUM1 PUF domain R2-RTQ,2.44 log2 enrichment (interaction score)
GGCUAGAACUAGUGGAUCCCCCGGCGCCCGGCGGCUCGAGCCCGGGUAAGUGUGAAUAGUCUGCAUGCCGCCGGGCGCCAUGCCUGCAGGUCGACUCUAGAAAACAUG,binding signal,PUM1 PUF domain R5-ERV,3.34 log2 enrichment (interaction score)
GGCUAGAACUAGUGGAUCCCCCGGCGCCCGGCGGCUCGAGCCCGGGUAAGUGUAUAUAGUCUGCAUGCCGCCGGGCGCCAUGCCUGCAGGUCGACUCUAGAAAACAUG,binding signal,PUM1 PUF domain R4-SYP,6.95 log2 enrichment (interaction score)
same,binding signal,PUM1 PUF domain R4-MRG,1.61 log2 enrichment (interaction score)
same,binding signal,PUM1 PUF domain R4-RYP,2.78 log2 enrichment (interaction score)
same,binding signal,PUM1 PUF domain R4-SNQ,4.52 log2 enrichment (interaction score)
GGCUAGAACUAGUGGAUCCCCCGGCGCCCGGCGGCUCGAGCCCGGGUAAGUGUUAAUAGUCUGCAUGCCGCCGGGCGCCAUGCCUGCAGGUCGACUCUAGAAAACAUG,binding signal,PUM1 PUF domain R5-FHI,2.85 log2 enrichment (interaction score)
same,binding signal,PUM1 PUF domain R5-LQR,2.83 log2 enrichment (interaction score)
same,binding signal,PUM1 PUF domain R5-QKV,2.71 log2 enrichment (interaction score)
GGCUAGAACUAGUGGAUCCCCCGGCGCCCGGCGGCUCGAGCCCGGGUAAGUGUACAUAGUCUGCAUGCCGCCGGGCGCCAUGCCUGCAGGUCGACUCUAGAAAACAUG,binding signal,PUM1 PUF domain R4-SYP,6.78 log2 enrichment (interaction score)
same,binding signal,PUM1 PUF domain R4-MRG,1.34 log2 enrichment (interaction score)
same,binding signal,PUM1 PUF domain R4-ARR,2.99 log2 enrichment (interaction score)
same,binding signal,PUM1 PUF domain R4-DFC,5.67 log2 enrichment (interaction score)
GGCUAGAACUAGUGGAUCCCCCGGCGCCCGGCGGCUCGAGCCCGGGUAAGUGUAAAUAGUCUGCAUGCCGCCGGGCGCCAUGCCUGCAGGUCGACUCUAGAAAACAUG,binding signal,PUM1 PUF domain R4-PRC,2.48 log2 enrichment (interaction score)
same,binding signal,PUM1 PUF domain R5-LQR,1.81 log2 enrichment (interaction score)
same,binding signal,PUM1 PUF domain R5-ERV,5.11 log2 enrichment (interaction score)
same,binding signal,PUM1 PUF domain R3-NAL,3.24 log2 enrichment (interaction score)
same,binding signal,PUM1 PUF domain R3-RCG,0.63 log2 enrichment (interaction score)
same,binding signal,PUM1 PUF domain R4-MRG,2.56 log2 enrichment (interaction score)
same,binding signal,PUM1 PUF domain R4-RYP,5.03 log2 enrichment (interaction score)
same,binding signal,PUM1 PUF domain R3-VRY,4.24 log2 enrichment (interaction score)
same,binding signal,PUM1 PUF domain R8-KWS,3.68 log2 enrichment (interaction score)
same,binding signal,PUM1 PUF domain R5-THL,4.39 log2 enrichment (interaction score)
GGCUAGAACUAGUGGAUCCCCCGGCGCCCGGCGGCUCGAGCCCGGGUAAGUGUCAAUAGUCUGCAUGCCGCCGGGCGCCAUGCCUGCAGGUCGACUCUAGAAAACAUG,binding signal,PUM1 PUF domain R5-LQR,3.47 log2 enrichment (interaction score)
same,binding signal,PUM1 PUF domain R5-ERV,2.93 log2 enrichment (interaction score)

# — article PMC8384837, “Expanding the binding specificity for RNA recognition by a PUF domain”
